# Compound activity deposited in PubChem by Broad Institute.
# Hits are enriched below; roughly 2.8% of the tested compounds scored in any of these assays.
# CDK5 inh: blocks human CDK5/p35 kinase activity | Q00535+Q15078 | Recombinant CDK5/p35, ADP-Glo luminescence, 60 min | inhibition, % at 10 µM | 0.01% of 330,000 active | AID 488839;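 active = highest replicate inhibition of at least 50% and at least 75% of replicates reaching 50%; inconclusive = only one of the two criteria met; inactive = both criteria failed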
# Target sequence (Q00535 whole entry, looked up): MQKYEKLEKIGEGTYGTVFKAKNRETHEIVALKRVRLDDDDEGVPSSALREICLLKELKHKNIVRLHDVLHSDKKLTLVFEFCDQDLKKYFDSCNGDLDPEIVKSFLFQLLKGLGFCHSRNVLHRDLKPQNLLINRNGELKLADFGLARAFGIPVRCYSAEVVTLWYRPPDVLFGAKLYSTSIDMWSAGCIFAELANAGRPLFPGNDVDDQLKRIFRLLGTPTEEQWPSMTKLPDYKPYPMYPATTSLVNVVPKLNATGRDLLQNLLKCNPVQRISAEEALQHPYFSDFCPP
# Target sequence (Q15078 whole entry, looked up): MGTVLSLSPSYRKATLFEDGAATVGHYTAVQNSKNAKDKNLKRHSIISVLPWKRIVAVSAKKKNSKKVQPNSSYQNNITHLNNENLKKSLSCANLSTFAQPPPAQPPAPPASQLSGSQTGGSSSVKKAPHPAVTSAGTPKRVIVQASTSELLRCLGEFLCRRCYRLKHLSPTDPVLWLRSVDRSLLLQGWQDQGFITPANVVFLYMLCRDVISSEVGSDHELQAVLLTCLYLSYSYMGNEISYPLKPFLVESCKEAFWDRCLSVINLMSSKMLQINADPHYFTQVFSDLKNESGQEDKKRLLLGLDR
# FGF22 binding: binders of recombinant human FGF22 by thermal shift | activity (Tm shift, normalised), % at 9.99 µM | 1.5% of 340,000 active | SYPRO orange fluorescence; percent of sucrose octasulfate shift, DMSO zero | Q9HCT0;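 active = mean Tm shift, scaled 0 neutral to 100 positive control, at about 1.3% or above, every replicate too, limit read from the data; inconclusive = no clear call, values can overlap the other calls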
# SIRT5 inh: sirtuin-5 (human) deacylase inhibition; Q9NXA8; Purified SirT5, succinyl-peptide AMC, trypsin-coupled fluorescence; inhibition, % at 15 µM; 1.1% of 330,000 active; AID 652115; in the data active = inhibition above about 15%; inconclusive = no clear call, values can overlap the other calls
# PglD inh: PglD (C. jejuni) enzyme inhibition. purified PglD enzyme, DTNB colorimetric CoA detection. inhibition, % at 12.5 µM. 0.098% of 360,000 active. AID 602405; in the data active = inhibition above about 16%, passing the limit was not always enough; inconclusive = no clear call, values can overlap the other calls
# PvdQ acylase: blocks Pseudomonas aeruginosa PvdQ acylase activity; inhibition, % at 10 µM; 0.063% of 340,000 active; purified PvdQ acylase, fluorescence plate reader; in the data active = inhibition above about 30%, passing the limit was not always enough; inconclusive = no clear call, values can overlap the other calls
# dFosB activator: activators of mouse delta FosB homodimer. purified delta FosB, TAMRA-CDK5 oligo fluorescence polarization; percent of positive-control signal above neutral wells. activation, % at 25 µM. 0.99% of 340,000 active. AID 493131;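 active = mean activation above about 17%, with every replicate also reaching it, limit read from the data, passing the limit was not always enough; inconclusive = only one of the two conditions met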
# Numbers stand for hits; . = inactive; ? = inconclusive; / = no result shown; ! = not active in a repeat.
SMILES,CDK5 inh,FGF22 binding,SIRT5 inh,PglD inh,PvdQ acylase,dFosB activator
CC(C)c1cc(C(=O)Nc2cccc(Cl)c2)no1,.,/,/,.,.,.
CC(C)CN(CC(C)C)S(=O)(=O)N1CCC(C(=O)NCCc2ccc(Cl)cc2)CC1,.,.,16,.,.,.
C[C@@H]1CCCCO[C@@H](CN(C)C(=O)c2ccccc2)[C@@H](C)CN([C@@H](C)CO)C(=O)c2cc(N(C)C)ccc2O1,/,.,.,.,/,/
COC(=O)c1nc(C(=O)OC)c(C(=O)OC)nc1C(=O)OC,.,/,/,.,.,.
CCc1nnc(NC(=O)CCC(=O)Nc2ccc(Cl)cc2)s1,.,43.2,.,/,.,.
C[C@H](CO)N1C[C@H](C)[C@@H](CN(C)Cc2ccc(C(F)(F)F)cc2)Oc2ccc(NS(=O)(=O)c3ccc(F)cc3)cc2CC1=O,/,.,34.9,.,/,/
C[C@H](CO)N1C[C@H](C)[C@H](CN(C)C(=O)Nc2ccccc2)Oc2c(NC(=O)c3ccc(-c4nccs4)cc3)cccc2C1=O,/,.,.,.,/,/
O=C(O)Cc1ccc(N=Nc2c(O)c(C(=O)O)cc3ccccc23)cc1,.,.,31,.,.,.
CCOCc1nnc(NC(=O)c2cc(OC)c(OC)c(OC)c2)s1,.,.,.,.,.,.
CC1(C)CN=C(c2ccccc2)NC1,.,43,/,.,.,.
CN1CCN(NC(=S)NC2CCCC2)CC1,.,43.3,.,/,.,.
Cc1ncc(CO)c(/C=N/NC(=S)Nc2ccc(Cl)c(Cl)c2)c1O,.,1.5,.,/,.,.
O=C(C[n+]1ccccc1)N/N=C/c1ccco1,.,.,.,/,.,.
C[C@@H]1CN([C@H](C)CO)C(=O)c2cc(NC(=O)C3CC3)ccc2O[C@@H]1CN(C)Cc1ccc(Oc2ccccc2)cc1,/,.,.,.,/,/
COc1ccc(NC(=O)Nc2ccc3c(c2)C(=O)N([C@H](C)CO)C[C@H](C)[C@H](CN(C)Cc2ccc(-c4ccccc4)cc2)O3)cc1,/,.,.,.,/,/
CN(C)CC(=O)N[C@@H]1CC[C@H](CCNC(=O)C2CCCCC2)O[C@@H]1CO,/,.,.,.,/,/
CO[C@H]1CN(C)C(=O)c2cc(NC(=O)c3ccccc3)ccc2OC[C@@H](C)N(C(C)=O)C[C@H]1C,/,.,.,.,/,/
CC(C)c1cn(CC[C@H]2CC[C@@H](NS(=O)(=O)c3ccccc3)[C@@H](CO)O2)nn1,/,.,.,.,/,/
COc1ccc(/C=C2/C(=O)N(c3nc4ccccc4s3)N=C2CSc2ccc(Cl)cc2)cc1,.,.,18,/,.,.
C=CCNC(=O)Nc1ccc(Cl)cn1,.,43,.,/,.,.
CCC(=O)Nc1ccc2c(c1)OC[C@@H](C)N(Cc1ccccn1)C[C@@H](C)[C@@H](OC)CN(C)C2=O,/,.,15,.,/,/
COc1ccc(CN(C)C[C@H]2Oc3ccc(NC(=O)CCCN(C)C)cc3C(=O)N([C@H](C)CO)C[C@H]2C)cc1,/,.,.,/,/,/
CC(=O)Nc1c(O)nc(SCc2ccccc2C#N)[nH]c1=O,.,.,.,/,.,.
Cc1nc(Cc2nnc(SCC(=O)N3c4ccccc4NC(=O)C3(C)C)o2)cs1,/,43,/,.,/,/
Cc1c2cc(O)c(=O)cc-2oc2cc(O)c(O)cc12,.,.,29,.,.,.
SMILES,CDK5 inh,FGF22 binding,SIRT5 inh,PglD inh,PvdQ acylase,dFosB activator
CCCCCCCCOC(=O)c1nc(Cl)c(Cl)c(N)c1Cl,.,1.5,/,.,.,.
CC(C)(C)NC(=O)c1cc(Cl)ccc1[N+](=O)[O-],.,/,/,/,36,.
COC(=O)c1cc2ccc(OC)c(OC)c2c(=O)s1,.,/,/,.,.,.
Cc1cc(C)cc(OC(=O)CCN2C(=O)c3ccccc3C2=O)c1,.,.,.,.,.,.
COc1ccc2c3c([nH]c2c1)[C@H](CO)N(Cc1cc(F)ccc1F)CC31CN(C(=O)C2CCC2)C1,/,.,.,/,/,/
Cc1noc(C)c1CSCC(=O)Nc1ccccc1N1CCCC1,.,.,16.4,.,.,.
O=S(=O)(c1cccs1)N1CCCCN2[C@H](CO)[C@H](c3ccc(C4=CCCCC4)cc3)[C@@H]2C1,/,.,18,.,/,/
OC[C@@H]1[C@@H](c2ccccc2)C2(CN(Cc3nccs3)C2)N1Cc1ccncc1,/,.,16,/,/,/
COc1ccc(CN(C)C[C@H]2Oc3ccc(NC(=O)C4CCCCC4)cc3CC(=O)N([C@@H](C)CO)C[C@@H]2C)cc1,/,.,17,.,/,/
C[C@H](CO)N1C[C@H](C)[C@H](CN(C)C(=O)Nc2ccc(F)cc2)Oc2ccc(NC(=O)CCC(F)(F)F)cc2C1=O,/,.,.,.,/,/
COc1ccc2c3c([nH]c2c1)[C@H](CO)N(C(=O)CN(C)C)CC31CCN(Cc2ccccc2)CC1,/,.,/,/,/,/
C[C@H]1CN([C@@H](C)CO)C(=O)c2cccc(NC(=O)Nc3ccccc3)c2O[C@H]1CN(C)C,/,.,.,19.1,/,/
O=C(Nc1ccc2nc(-c3ccccn3)[nH]c2c1)C1CCCCC1,/,/,/,.,.,.
O=C(N[C@@H]1CC[C@H](CCn2cc(-c3ccccn3)nn2)O[C@H]1CO)c1ccc(F)cc1,/,.,.,.,/,/
O=C(CNC(=O)c1ccccc1F)NCCOc1ccccc1Cl,.,43,.,.,.,.
Brc1ccc2c(c1)-c1ccccc1C1=NCCN12,/,43.4,/,.,/,/
CCCOc1ccc(-c2nnn(CC(=O)Nc3cccc(C(=O)OC)c3)n2)cc1,.,/,/,.,.,.
C[C@H](NC(=O)C[C@@H]1C=C[C@@H](NC(=O)CN2CCOCC2)[C@@H](CO)O1)c1ccccc1,/,.,27.4!,.,/,/
C[C@H]1CN([C@@H](C)CO)C(=O)c2cc(C#CCN(C)C)cnc2O[C@H]1CN(C)S(C)(=O)=O,/,.,.,.,/,/
CC1CN(C(=O)/C(C#N)=C2\N=C(NC(=O)c3ccccc3Cl)c3ccccc32)CC(C)O1 (configuration not stated),/,.,21.0,/,/,/
COC(=O)CSc1nccc(C)n1,.,44,.,/,.,.
CCCC(=O)N1CC2(CN(S(=O)(=O)CC)C2)c2c(n(C)c3cc(OC)ccc23)[C@@H]1CO,/,.,/,/,/,/
CCCNC(=O)N(C)C[C@H]1Oc2cc(-c3cccnc3)ccc2S(=O)(=O)N([C@H](C)CO)C[C@H]1C,/,.,.,.,/,/
